Laboratory results: PMC4336329 (PLoS ONE, 2015)
The campaign covered roughly 310,000 compounds. About 14,000 (4.5%) showed an effect of 50% or more. Effects have a minus sign here. The sample as a whole holds a higher share of strong results than the screen did.

Target: human ether-à-go-go-related gene (hERG) potassium channel (human, UniProt Q12809)
Experiment: primary screen, population patch clamp on CHO cells stably expressing hERG; higher = less effect of the substance
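Further: peak tail current of the secondary pulse compared with the same well before compound.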

human ether-à-go-go-related gene (hERG) potassium channel, sequence (Q12809 whole entry, looked up): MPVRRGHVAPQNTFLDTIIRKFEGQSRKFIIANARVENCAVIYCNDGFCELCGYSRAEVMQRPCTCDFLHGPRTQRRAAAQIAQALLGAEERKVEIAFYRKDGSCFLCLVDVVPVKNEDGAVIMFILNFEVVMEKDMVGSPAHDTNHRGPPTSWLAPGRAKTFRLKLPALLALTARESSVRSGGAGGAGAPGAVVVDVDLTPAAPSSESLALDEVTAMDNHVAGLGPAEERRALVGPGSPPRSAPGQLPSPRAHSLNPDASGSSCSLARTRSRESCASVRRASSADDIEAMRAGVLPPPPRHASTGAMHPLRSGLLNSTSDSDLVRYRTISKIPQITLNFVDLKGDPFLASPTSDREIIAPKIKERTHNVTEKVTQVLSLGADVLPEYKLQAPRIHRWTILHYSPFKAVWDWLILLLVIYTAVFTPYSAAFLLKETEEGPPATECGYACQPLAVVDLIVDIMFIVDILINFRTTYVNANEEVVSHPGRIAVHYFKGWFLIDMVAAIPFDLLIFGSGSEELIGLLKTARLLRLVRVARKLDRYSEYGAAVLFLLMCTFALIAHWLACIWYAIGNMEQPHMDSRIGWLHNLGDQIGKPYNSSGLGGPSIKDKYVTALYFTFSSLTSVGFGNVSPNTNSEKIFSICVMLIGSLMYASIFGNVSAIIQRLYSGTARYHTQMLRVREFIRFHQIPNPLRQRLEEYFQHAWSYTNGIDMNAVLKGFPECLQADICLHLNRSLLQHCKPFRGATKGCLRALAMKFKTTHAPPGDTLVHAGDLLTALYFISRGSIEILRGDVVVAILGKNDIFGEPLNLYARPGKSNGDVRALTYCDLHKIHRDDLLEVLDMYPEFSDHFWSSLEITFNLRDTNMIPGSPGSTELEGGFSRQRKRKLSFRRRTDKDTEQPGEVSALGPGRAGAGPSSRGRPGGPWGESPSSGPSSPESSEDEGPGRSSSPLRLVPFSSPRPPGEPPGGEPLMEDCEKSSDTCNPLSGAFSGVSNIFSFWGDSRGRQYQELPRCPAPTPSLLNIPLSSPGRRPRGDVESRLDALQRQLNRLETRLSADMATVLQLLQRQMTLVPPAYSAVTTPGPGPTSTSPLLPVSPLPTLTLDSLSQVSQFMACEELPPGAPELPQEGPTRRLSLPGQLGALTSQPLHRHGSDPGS

| Compound | hERG current change (%, negative = inhibition) at 10uM |
| --- | --- |
| CCc1nc(N[C@@H](Cc2c[nH]c3ccccc23)C(=O)O)c2oc3ccccc3c2n1 | 8.39% |
| CCc1nc(N2CCN(C(=O)c3ccccc3)CC2)c2c3c(sc2n1)CCCC3 | -12.2% |
| CCc1ccc(NC(=S)N(CCN2CCCCC2)Cc2ccco2)cc1 | -75.4% |
| Cc1cccc(NC(=O)CN2C(=O)S/C(=C\c3ccccn3)C2=O)c1 | 30.2% |
| COc1ccc(OC)c(NC(=O)CCc2nnc3ccc(NCc4ccco4)nn23)c1 | -15.2% |
| O=C(CCc1ccc(S(=O)(=O)N2CCCCC2)cc1)c1nnc(-c2ccccc2)o1 | -12.7% |
| COCCNC(=O)CSc1ccccc1C(=O)NC1CCCc2ccccc21 (centres unmarked) | 5.31% |
| COc1ccc(S(=O)(=O)N2CCOCC2)cc1N(C)S(=O)(=O)c1ccc(C)cc1 | 0.666% |
| CC1CCC(C(C)C)C(OC(=O)Cn2c(-c3ccccc3)[n+](C)c3ccccc32)C1.[Cl-] (centres unmarked) | -77.3% |
| Cc1ccc(NC2CCCN(C(=O)c3ccc(F)cc3)C2)cc1C (centres unmarked) | -9.71% |
| CC(NC(=O)C(=O)N1CCOCC1)C(c1cccs1)N1CCN(c2ccc(F)cc2)CC1 (centres unmarked) | -0.955% |
| Cc1nnc(-c2ccc(N3CCCCCC3)c([N+](=O)[O-])c2)o1 | -4.52% |
| Cl.O=C(NCCOC(=O)c1ccc(C(=O)OCCNC(=O)c2cccnc2)s1)c1cccnc1 | 7.73% |
| CC1CCc2ccccc2N1C(=N)N(C)C.Cl (centres unmarked) | 3.44% |
| Nc1nc2n(n1)C(c1cccs1)CC(c1ccc(F)cc1)N2 (centres unmarked) | -33.9% |
| COc1ccc2c(c1)C(c1ccc([N+](=O)[O-])cc1)=NNC(c1ccco1)=N2 | -60% |
| O=C(NNc1nc2c(F)cc(F)cc2s1)c1ccccc1 | 8.87% |
| S=C(NCCc1ccccc1)N1CCN(C2CCCCC2)CC1 | -63.4% |
| CCOC(=O)N1CCC(N2Cc3cccc(C(=O)NCc4ccc(C)cc4)c3C2=O)CC1 | -42.6% |

| Compound | hERG current change (%, negative = inhibition) at 10uM |
| --- | --- |
| CC(C)=CCCC1=CCC(/C=N/NC(N)=O)C(C)C1 (centres unmarked) | 9% |
| CN(C)/C=C(\C#N)C(=O)N/N=C/c1ccc(F)cc1 | -10.1% |
| COC(=O)Cc1ccc(NC(=S)NCc2ccccc2)cc1 | 0.941% |
| CC(C)(C)SCCNC(=O)CSCc1ccc([N+](=O)[O-])cc1 | -63.1% |
| CCN(CC)c1ccc2cc(C(N)=O)c(=O)oc2c1 | 9.31% |
| Cc1ccc2cc3c(nc2c1)N(c1ccccc1)CC3 | 2.24% |
| O=C(CN1CCCCC1)Nc1ccccc1NC(=O)CN1CCCCC1 | 3.83% |
| CC(=O)N1CCN(c2ccc([N+](=O)[O-])c(NCC3CCCO3)c2)CC1 (centres unmarked) | -18.3% |
| COc1cc(C(=O)NC2CCN(Cc3ccccc3)CC2)cc(Cl)c1OC(C)C | -61.2% |
| Cc1noc(C)c1CSCC(=O)OCC(=O)N1CC(=O)Nc2ccccc21 | -72.4% |
| O=C(O)CSCC(=O)N1CCN(c2ccnc3cc(Cl)ccc23)CC1 | 9.15% |
| Cc1ccc(-c2[nH]c3ccccc3c2SCCN)cc1 | -27.6% |
| CC1CCCCN1CC(=O)Nc1ccc(Oc2ccccc2)cc1.Cl (centres unmarked) | -50.7% |
| Cc1nn(C)c(Oc2cccc(Cl)c2)c1C(=O)Nc1ccc(F)cc1 | -15.3% |
| COCC1CCCN(Cc2cn[nH]c2-c2cc3ccccc3o2)C1 (centres unmarked) | -47.5% |
| Cl.O=C(NCCCN1CCOCC1)C(=O)c1c[nH]c2ccccc12 | -3.03% |
| O=C(CCC(=O)c1cccs1)Nc1ccccc1F | 3.01% |
| O=C(CCCCn1c(=O)[nH]c2ccsc2c1=O)NCC1CCCO1 (centres unmarked) | 4.17% |
| O=C(NCc1ccccn1)Nc1ccccc1F | 13.5% |

| Compound | hERG current change (%, negative = inhibition) at 10uM |
| --- | --- |
| CN(C)S(=O)(=O)N1CCC(Oc2ccc(C(=O)NCCc3cscn3)cc2)CC1 | 0.0832% |
| Cc1c(NC(=O)CSc2nccn2C)c(=O)n(-c2ccccc2)n1C | 10.9% |
| O=C(NC(=S)NNC(=O)c1ccccc1O)c1cccc([N+](=O)[O-])c1 | 26.2% |
| Cc1nc2sc3c(=O)[nH]nnc3c2c(C)c1Br | 15.5% |
| COc1cccc(N(C(=O)c2snc(C(N)=O)c2N)C(C(=O)NCC2CCCO2)c2ccc3ncccc3c2)c1 (centres unmarked) | -16.8% |
| CCCCOc1ccc(CCN)cc1Cl.Cl | -13.7% |
| CC(C)c1ccc(N(CC(=O)NCCc2ccccc2)C(=O)c2csnn2)cc1 | -60% |
| O=C(CSc1nc2ccccc2n1Cc1ccccc1)N/N=C/c1ccco1 | -60.7% |
| OC(CNCc1ccc2c(c1)OCO2)COc1ccc(F)cc1 (centres unmarked) | -55.7% |
| COc1ccccc1NC(=O)N1CCC(c2nc3cc(C)c(C)cc3[nH]2)CC1 | -53.3% |
| O=C(CCC(=O)c1ccc(F)cc1)Nc1cccnc1 | 1.31% |
| O=C(Nc1ccnn1C1CCN(C(=O)c2ccc(Cl)cc2)CC1)C1CC1 | -24.2% |
| Cc1nn(CCCC(=O)Nc2ccccn2)c(C)c1[N+](=O)[O-] | 18.3% |
| Fc1ccccc1N1CCN(C2CCN(Cc3c[nH]c4ccccc34)CC2)CC1 | -54.5% |
| Cc1ccc(S(=O)(=O)N2CCC(C(=O)NCc3ccccc3Cl)CC2)cc1 | -4.47% |
| O=C(NCc1ccccc1)c1ccc(Cl)c(NC2=NC3CS(=O)(=O)CC3S2)c1 (centres unmarked) | -0.123% |
| c1ccc(CCC2Cc3ccccc3N2)cc1 (centres unmarked) | -0.839% |
| CCCCNc1nc(Nc2ccc(C)c(Cl)c2)c2cnn(C)c2n1 | 15.3% |
